# Source: PubChem BioAssay (EPA / NIEHS)
# “And” between values parts separate entries of the source, which are not always exact repeats. Equal values may be shown once. Some structures have more than one record in an assay (separate samples or runs), and their calls can disagree. The source made the active and inactive calls. Rule for the calls: active = hit-call score of the fitted dose curve at least 0.9, where 1 is the maximum; inactive = score below 0.9.
# Tests used:
# [1] = read-out: Intercellular Adhesion Molecule 1 (ICAM1), ICAM1 (gene 3383); assay: BSK_BE3C_ICAM1: BioMAP Diversity Plus: BE3C Assay for Intercellular Adhesion Molecule 1 (ICAM1) Biomarker Activity (AID 2284278); conditions: primary human bronchial epithelial cells;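 for outcome: cell-surface ICAM-1 protein level quantified by ELISA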
# Method in brief: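 Primary human bronchial epithelial cells in BE3C system, 24 h after chemical dosing; cell-surface ICAM-1 measured by ELISA relative to DMSO. Parallel SRB staining (0.1% SRB after 10% TCA fixation, read at 560 nm) assessed cytotoxicity.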
# [2] = read-out: Interferon-inducible T-cell alpha chemoattractant (ITAC), CXCL11 (gene 6373); assay: BSK_BE3C_ITAC: BioMAP Diversity Plus: BE3C Assay for Interferon-inducible T-cell alpha chemoattractant (ITAC) Biomarker Activity (AID 2284279); conditions: primary human bronchial epithelial cells
# Method in brief: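 Steps: dose human bronchial epithelial cells with chemical; incubate 24 h; measure I-TAC by ELISA; fit endpoint in positive direction against DMSO control. Cytotoxicity was checked in parallel cultures by SRB staining at harvest.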
# [3] = read-out: Interleukin-8 (IL8), CXCL8 (gene 3576); assay: BSK_BE3C_IL8: BioMAP Diversity Plus: BE3C Assay for Interleukin-8 (IL8) Biomarker Activity (AID 2284280); conditions: primary human bronchial epithelial cells
# Method in brief: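 IL-8 signal gain, normalised to DMSO vehicle, was scored after a 24 h chemical exposure of primary human bronchial epithelial cells, with detection by ELISA.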
# [4] = read-out: Epidermal growth factor receptor (EGFR), EGFR (gene 1956); assay: BSK_BE3C_EGFR: BioMAP Diversity Plus: BE3C Assay for Epidermal growth factor receptor (EGFR) Biomarker Activity (AID 2284281); conditions: primary human bronchial epithelial cells
# Method in brief: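 Compound is added to human bronchial epithelial cells, cells incubate 24 h, then EGFR is detected by ELISA. Values reflect positive-direction fitting relative to DMSO.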
# [5] = read-out: KRT18 (gene 3875); assay: BSK_BE3C_Keratin818: BioMAP Diversity Plus: BE3C Assay for Keratin 818 Biomarker Activity (AID 2284282); conditions: primary human bronchial epithelial cells
# Method in brief: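 Primary human bronchial epithelial cells treated 24 h; Keratin 8/18 quantified by ELISA, fit relative to DMSO. Cytotoxicity tracked in parallel cultures by sulforhodamine B total-protein staining.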
# [6] = read-out: Matrix Metallopeptidase 9 (MMP9), MMP9 (gene 4318); assay: BSK_BE3C_MMP9: BioMAP Diversity Plus: BE3C Assay for Matrix Metallopeptidase 9 (MMP9) Biomarker Activity (AID 2284283); conditions: primary human bronchial epithelial cells
# Method in brief: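 MMP9 is measured by ELISA after a 24 h compound exposure of primary human bronchial epithelial cultures. Parallel SRB staining gives overt cytotoxicity. Values fitted in the positive direction against DMSO.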
# [7] = read-out: Plasminogen activator inhibitor-1 (PAI1), SERPINE1 (gene 5054); assay: BSK_CASM3C_PAI1: BioMAP Diversity Plus: CASM3C Assay for Plasminogen activator inhibitor-1 (PAI1) Biomarker Activity (AID 2284284); conditions: primary human coronary artery smooth muscle cells;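 note: PAI-1 protein level measured by ELISA 24 h after dosing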
# [8] = read-out: Monocyte Chemoattractant Protein-1 (MCP1), CCL2 (gene 6347); assay: BSK_hDFCGF_MCP1: BioMAP Diversity Plus: hDFCGF Assay for Monocyte Chemoattractant Protein-1 (MCP1) Biomarker Activity (AID 2284285); conditions: primary human foreskin fibroblasts
# Method in brief: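 Human foreskin fibroblasts (hDFCGF system) were exposed to compound and secreted MCP-1 was measured by ELISA after 24 hours. Activity was fitted relative to DMSO. Cytotoxicity was checked by SRB total-protein staining in parallel cultures.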
# [9] = read-out: Intercellular Adhesion Molecule 1 (ICAM1), ICAM1 (gene 3383); assay: BSK_hDFCGF_ICAM1: BioMAP Diversity Plus: hDFCGF Assay for Intercellular Adhesion Molecule 1 (ICAM1) Biomarker Activity (AID 2284287); conditions: primary human foreskin fibroblasts
# Method in brief: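 Primary human foreskin fibroblasts (hDFCGF system) dosed with chemical; ICAM-1 quantified by ELISA at 24 h relative to DMSO. Parallel SRB total-protein staining to assess overt cytotoxicity.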
# [10] = read-out: urokinase Plasminogen Activator (uPA), PLAU (gene 5328); assay: BSK_BF4T_uPA: BioMAP Diversity Plus: BF4T Assay for urokinase Plasminogen Activator (uPA) Biomarker Activity (AID 2284275); conditions: primary human bronchial epithelial cells with fibroblasts
# Method in brief: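 Co-culture of human bronchial epithelial cells and dermal fibroblasts; uPA quantified by ELISA 24 hours after dosing, fitted relative to DMSO. Parallel SRB total-protein staining assessed overt cytotoxicity.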
# [11] = read-out: Matrix Metallopeptidase 9 (MMP9), MMP9 (gene 4318); assay: BSK_BF4T_MMP9: BioMAP Diversity Plus: BF4T Assay for Matrix Metallopeptidase 9 (MMP9) Biomarker Activity (AID 2284276); conditions: primary human bronchial epithelial cells with fibroblasts
# Method in brief: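 Co-culture of human bronchial epithelial cells and dermal fibroblasts dosed for 24 h; MMP-9 quantified by ELISA and fitted upward versus DMSO. Cytotoxicity monitored in parallel cultures by SRB total-protein staining at the biomarker time point.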
# [12] = read-out: Interleukin-8 (IL8), CXCL8 (gene 3576); assay: BSK_IMphg_IL8: BioMAP Diversity Plus: IMphg Assay for Interleukin-8 (IL8) Biomarker Activity (AID 2284277); conditions: primary human endothelial cells with macrophages
# Method in brief: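 Co-culture of human venular endothelial cells and macrophages exposed to chemicals for 24 h; IL-8 quantified by ELISA and compared against the DMSO baseline, with SRB total-protein staining in parallel cultures for cytotoxicity.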
# [13] = read-out: Vascular cell adhesion molecule 1 (VCAM1), VCAM1 (gene 7412); assay: BSK_IMphg_VCAM1: BioMAP Diversity Plus: IMphg Assay for Vascular cell adhesion molecule 1 (VCAM1) Biomarker Activity (AID 2284286); conditions: primary human endothelial cells with macrophages
# Method in brief: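 Human venular endothelial cells co-cultured with macrophages; VCAM-1 quantified by ELISA 24 h after dosing, fitted in the positive direction against DMSO. Cytotoxicity was checked in parallel cultures by SRB total-protein staining (0.1% SRB after 10% TCA fixation, 560 nm).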
# [14] = read-out: CD40, CD40 (gene 958); assay: BSK_IMphg_CD40: BioMAP Diversity Plus: IMphg Assay for CD40 Biomarker Activity (AID 2284288); conditions: primary human endothelial cells with macrophages
# Method in brief: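 Venular endothelial cells co-cultured with macrophages (human primary), CD40 measured by ELISA 24 h after dosing. Positive-direction fit vs DMSO baseline; cytotoxicity tracked by SRB total-protein staining in parallel cultures.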
# [15] = read-out: Interleukin-1 alpha (IL1a), IL1A (gene 3552); assay: BSK_IMphg_IL1a: BioMAP Diversity Plus: IMphg Assay for Interleukin-1 alpha (IL1a) Biomarker Activity (AID 2284290); conditions: primary human endothelial cells with macrophages
# Method in brief: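 Human venular endothelial cells co-cultured with macrophages, IMphg system. IL-1α is measured by ELISA 24 h after dosing and fitted in the positive direction against DMSO. Cytotoxicity is assessed by SRB staining of parallel cultures.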
# [16] = read-out: E-selectin (Homo sapiens) (UniProt P16581); assay: BSK_IMphg_ESelectin: BioMAP Diversity Plus: IMphg Assay for Eselectin Biomarker Activity (AID 2284291); conditions: primary human endothelial cells with macrophages
# Method in brief: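 Human venular endothelial cell–macrophage co-culture, E-selectin measured by ELISA 24 h after chemical dosing. Signal fitted in the positive direction against DMSO as negative control and baseline.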
# [17] = BSK_IMphg_SRB: Viability Assessment in the BioMAP Diversity Plus: IMphg Assay (AID 2284292); conditions: primary human endothelial cells with macrophages;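 note: measured one day after compound addition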
# Method in brief: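 Human venular endothelial cells with macrophages, 24 h after chemical dosing; total protein by 0.1% SRB staining after 10% TCA fixation, read at 560 nm. Positive-direction fitting versus DMSO baseline.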
# [18] = read-out: Macrophage colony-stimulating factor (MCSF), CSF1 (gene 1435); assay: BSK_IMphg_MCSF: BioMAP Diversity Plus: IMphg Assay for Macrophage colony-stimulating factor (MCSF) Biomarker Activity (AID 2284293); conditions: primary human endothelial cells with macrophages
# Method in brief: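 Co-culture of human venular endothelial cells and macrophages, 24 hours of chemical exposure. M-CSF quantified by ELISA, with parallel SRB total-protein staining for cytotoxicity; activity fitted relative to DMSO.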
# [19] = read-out: TIMP metallopeptidase inhibitor 2 (TIMP2), TIMP2 (gene 7077); assay: BSK_hDFCGF_TIMP2: BioMAP Diversity Plus: hDFCGF Assay for TIMP metallopeptidase inhibitor 2 (TIMP2) Biomarker Activity (AID 2284289); conditions: primary human foreskin fibroblasts
# Method in brief: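 Primary human foreskin fibroblasts in the hDFCGF system, dosed for 24 h; TIMP-2 level measured by ELISA, fitted in the positive direction against DMSO; cytotoxicity checked in parallel by sulforhodamine B total protein staining.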
# [20] = read-out: Interleukin-10 (IL10), IL10 (gene 3586); assay: BSK_IMphg_IL10: BioMAP Diversity Plus: IMphg Assay for Interleukin-10 (IL10) Biomarker Activity (AID 2284294); conditions: primary human endothelial cells with macrophages
# Method in brief: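 Human venular endothelial cells cocultured with macrophages, dosed 24 h; IL-10 measured by ELISA, activity relative to DMSO. Cytotoxicity assessed in parallel cultures by sulforhodamine B total-protein staining.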
# Sequence of E-selectin (Homo sapiens) (P16581 whole entry, looked up): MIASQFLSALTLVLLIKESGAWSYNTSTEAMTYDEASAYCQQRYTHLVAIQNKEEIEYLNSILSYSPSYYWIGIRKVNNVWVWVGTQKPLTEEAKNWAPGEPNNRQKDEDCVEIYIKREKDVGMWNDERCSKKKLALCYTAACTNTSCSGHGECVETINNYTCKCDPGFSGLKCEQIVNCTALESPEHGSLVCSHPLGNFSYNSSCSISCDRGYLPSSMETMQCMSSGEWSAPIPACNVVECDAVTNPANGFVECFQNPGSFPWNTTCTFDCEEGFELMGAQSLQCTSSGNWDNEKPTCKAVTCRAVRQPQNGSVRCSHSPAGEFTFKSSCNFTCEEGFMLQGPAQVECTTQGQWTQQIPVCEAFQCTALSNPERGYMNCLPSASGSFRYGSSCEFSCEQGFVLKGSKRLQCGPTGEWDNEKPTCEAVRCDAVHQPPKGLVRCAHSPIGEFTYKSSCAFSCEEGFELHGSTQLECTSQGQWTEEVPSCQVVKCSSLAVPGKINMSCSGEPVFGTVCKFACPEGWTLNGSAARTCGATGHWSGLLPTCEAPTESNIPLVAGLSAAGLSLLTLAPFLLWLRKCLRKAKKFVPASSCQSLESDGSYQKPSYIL
smiles,measurement,setting,value
CCCCC(CC)COP(=O)(O)OCC(CC)CCCC (centres undefined),AC50,[1],29 µM (active)
same,outcome,[1],inactive
same,AC50,[2],28.9 µM (active)
same,outcome,[3],inactive
same,AC50,[4],26.3 µM (active) and 20 µM (active)
same,outcome,[5],inactive
same,AC50,[6],29.6 µM (active)
same,outcome,[6],inactive
same,outcome,[7],inactive
same,AC50,[8],32.2 µM (active)
same,outcome,[9],inactive
C=CC(F)(F)C(F)(F)C(F)(F)C(F)(F)C(F)(F)C(F)(F)C(F)(F)C(F)(F)F,outcome,[10],inactive
same,outcome,[11],inactive
same,outcome,[12],inactive
same,outcome,[1],inactive
same,outcome,[2],inactive
same,outcome,[3],inactive
same,outcome,[4],inactive
same,outcome,[5],inactive
same,outcome,[6],inactive
same,outcome,[7],inactive
same,outcome,[13],inactive
same,outcome,[14],inactive
same,outcome,[15],inactive
same,outcome,[16],inactive
same,outcome,[17],inactive
same,outcome,[18],inactive
O=P(O)(O)OCCC(F)(F)C(F)(F)C(F)(F)C(F)(F)C(F)(F)C(F)(F)F,outcome,[10],inactive
same,outcome,[11],inactive
same,outcome,[12],inactive
same,outcome,[1],inactive
same,outcome,[2],inactive
same,outcome,[3],inactive
same,outcome,[4],inactive
same,outcome,[5],inactive
same,outcome,[6],inactive
same,outcome,[7],inactive
same,outcome,[13],inactive
same,outcome,[14],inactive
same,outcome,[15],inactive
same,AC50,[16],5.46 µM (active)
same,outcome,[16],inactive
same,outcome,[17],inactive
same,outcome,[18],inactive
C=CC(F)(F)C(F)(F)C(F)(F)C(F)(F)C(F)(F)C(F)(F)C(F)(F)C(F)(F)C=C,outcome,[10],inactive
same,outcome,[11],inactive
same,outcome,[12],inactive
same,outcome,[1],inactive
same,outcome,[2],inactive
same,outcome,[3],inactive
same,outcome,[4],inactive
same,outcome,[5],inactive
same,outcome,[6],inactive
same,outcome,[7],inactive
same,outcome,[13],inactive
same,outcome,[14],inactive
same,outcome,[19],inactive
same,outcome,[15],inactive
same,outcome,[16],inactive
same,outcome,[17],inactive
same,outcome,[18],inactive
same,outcome,[20],inactive
O=C(O)C(F)(F)C(F)(F)C(F)F,outcome,[10],inactive
same,outcome,[11],inactive
same,outcome,[12],inactive
same,outcome,[1],inactive
same,outcome,[2],inactive
same,outcome,[3],inactive
same,outcome,[4],inactive
same,outcome,[5],inactive
same,outcome,[6],inactive
same,outcome,[7],inactive
same,outcome,[13],inactive
same,outcome,[14],inactive
same,outcome,[15],inactive
same,outcome,[16],inactive
same,outcome,[17],inactive
same,outcome,[18],inactive
same,outcome,[20],inactive
CCO[Si](CCC(F)(F)C(F)(F)C(F)(F)C(F)(F)C(F)(F)C(F)(F)F)(OCC)OCC,outcome,[10],inactive
same,outcome,[11],inactive
same,outcome,[12],inactive
same,outcome,[1],inactive
same,outcome,[2],inactive
same,outcome,[3],inactive
same,outcome,[4],inactive
same,outcome,[5],inactive
same,outcome,[6],inactive
same,outcome,[7],inactive
same,outcome,[13],inactive
same,outcome,[14],inactive
same,outcome,[15],inactive
same,outcome,[16],inactive
same,outcome,[17],inactive
same,outcome,[18],inactive
O=C(CC(=O)C(F)(F)C(F)(F)F)C(F)(F)F,outcome,[10],inactive
same,outcome,[11],inactive
same,outcome,[12],inactive
same,outcome,[1],inactive
same,outcome,[2],inactive
same,outcome,[3],inactive
same,outcome,[4],inactive
same,outcome,[5],inactive
same,outcome,[6],inactive
same,outcome,[7],inactive
same,outcome,[13],inactive
same,outcome,[9],inactive
same,outcome,[14],inactive
same,outcome,[19],inactive
same,outcome,[15],inactive
same,outcome,[16],inactive
same,outcome,[17],inactive
same,outcome,[18],inactive
same,outcome,[20],inactive
